In ChEMBL document CHEMBL4513216, “Probing the Open Global Health Chemical Diversity Library for Multistage-Active Starting Points for Next-Generation Antimalarials” (ACS Infect Dis, 2020):
Among all 69,000 compounds or so, about 8,600 (12%) showed an effect of 50% or more. The entries come from a sample that favours strong results as a whole.

System: Plasmodium berghei
Test: Screen against P. berghei liver stage (PbLuc), transformed with Luciferase, at 10uM
Assay type: functional, HepG2
Conditions: tested at 10 uM

SMILES | INHIBITION
CCCC(=O)NCC(Cc1cccc(F)c1)N1CCCC1=O (stereo unspecified) | 8.31%
O=C(c1ccccn1)N1CCc2c(nc(-c3ccncc3)[nH]c2=O)C1 | -12.1%
CC(=O)N(Cc1ncc(C)o1)C1CCN(Cc2sc(C)nc2C)C1 (stereo unspecified) | -2.19%
CCOC(=O)N(C)CC(=O)NCCc1coc(-c2ccc(C)cc2)n1 | 11.4%
Cc1ccccc1SC1CCN(C(=O)C2[C@H]3CNC[C@@H]23)CC1 (stereo partly specified) | 90.7%
CC(C)OCCCN(Cc1ccncc1)Cc1cc(F)ccc1F | -16.5%
Cc1ccc(N2CC[C@H](O)[C@@H]2Cc2cnn(C)c2)nn1 | -15.9%
CCc1ccc(O)c(C(=O)N2CCN(CC(=O)N(CC)CC)CC2)c1 | 56.6%
Cn1cnnc1C1CCCN(C(=O)NCc2cc[nH]n2)C1 (stereo unspecified) | 50.4%
CCC(C#N)NC(=O)c1cc(Br)c2c(c1)OCCO2 (stereo unspecified) | -36.1%
COc1ccc(C)cc1-n1cnnc1C1CCCN(C)C1 (stereo unspecified) | 29.8%
CCn1c(CC2CCN(S(=O)(=O)Cc3ccccc3)CC2)nn(C)c1=O | -28.1%
Cc1cnn(CC(C)NCc2ccc(OCc3cccnc3)cc2)c1 (stereo unspecified) | 58.5%
Cc1nc(C)n(CC2CCCN2Cc2ncc(C(C)(C)C)o2)n1 (stereo unspecified) | 63.5%
O=C(NCc1ccc(CN2CCCC2)cc1)NC1(CO)CCCC1 | 62.8%
COc1cc(CNCCn2cc(C)cn2)cc2c1OCCO2 | 17.8%
C[C@@H]1CN(C2(C(=O)N3CCSCC3)Cc3ccccc3C2)C[C@H](C)O1 | 73.9%
CCOCCN1CCN(Cc2nnc(C3CC3)o2)CC1 | 12.6%
O=C(Cc1cnc(-c2c(Cl)cccc2Cl)s1)N1CCOCC1 | 19.3%
O=C(NCC1CC1)Nc1ccc(OCC(F)(F)F)nc1 | 23.73%
COc1ccc(-c2ccccc2CN)c(OC)c1 | -58%
O=C(CC1CCC1)N1CCCC(CO)(CC2CC2)C1 (stereo unspecified) | 22.1%
Cc1ccoc1C(=O)NCc1ccnc(OCC(F)(F)F)c1 | -23.593%

SMILES | INHIBITION
CC(C)OCCOCc1cccc(NC(=O)NCc2cnn(C)c2)c1 | 50.4%
CC(C)(C)NC(=O)[C@@H]1CNC[C@]12Cc1ccccc1C(=O)N2 | 24.2%
CC(NC1(CNC(=O)CC(C)(C)C)CCOCC1)c1ccccc1 (stereo unspecified) | -6.75%
CCC[C@H]1CN(CCS(C)(=O)=O)C[C@@H]1NC(=O)c1cc[nH]n1 | 13%
CCc1nc(C2CCCN2C(=O)c2cnc[nH]2)no1 (stereo unspecified) | 37.9%
COCCC(=O)NCCc1nc2cc(-c3ccc(OC)cc3)ncn2n1 | 23.5%
Cc1cnc2n1CCN(C)C21CCN(C(=O)CC(C)C)CC1 | 0.547%
Cc1nc(N2CCOCC2)nc2c1CCN(Cc1ccsc1)CC2 | 60.5%
O=C1[C@@H]2CC[C@@H](CN(C3CSCCSC3)C2)N1Cc1cscn1 | -14.9%
O=C(NS(=O)(=O)c1c(Cl)cccc1Cl)c1cccc2c1OCCO2 | 12.3%
COCC(C)N(C)C(=O)CCc1c(C)nc2c(C#N)cnn2c1C (stereo unspecified) | 63.8%
CS(=O)(=O)N1CCC(C(=O)NCCCn2cc(Cl)cn2)CC1 | 40.3%
O=C(NCC1CCOCC1)[C@@H]1C[C@@H]2CCN(Cc3ccco3)C[C@H]2O1 | 2.74%
CCc1ncnc2c1CCN(CC(=O)N(C)C)CC2 | 30.3%
CCN(CC)C(=O)c1ccc(Cl)c(NC(=O)c2cc(C(C)C)on2)c1 | 43%
Cc1nnc(SCCC(=O)N(C)Cc2ccc(F)cc2Cl)[nH]1 | 51.1%
O=C1NCc2ccccc2CC12CCN(Cc1ccccc1Cl)CC2 | 36.6%
COc1ccc(N2CCC(N(C)C(=O)Nc3ccncc3)CC2)cc1 | 52.8%
CN(CCO)C1CCN(c2ncc3c(n2)CCN3c2ccccc2)CC1 | 22.3%
COc1ccccc1CNC(C)c1ccc2[nH]c(=O)[nH]c2c1 (stereo unspecified) | 7.12%
COc1ccccc1C(=O)Nc1ccc(OC2CCN(C)CC2)cc1 | -25.6%
COc1cccc(OC)c1CN1CC(=O)N(c2ccc(C)cc2)CC1C (stereo unspecified) | 76.8%
COc1ccc(F)c(CN2CCCC(O)(CNCC(C)(C)C)C2=O)c1 (stereo unspecified) | 71.7%

SMILES | INHIBITION
COc1cccc2c1OCC(Cc1cnc(N)c(C)c1)C2 (stereo unspecified) | 14.5%
CCc1ccc(NC(=O)c2n[nH]c(-n3cnnc3)n2)cc1 | 25.9%
CC1c2ncc(COc3cccnc3)n2CCN1Cc1cnn(C)c1 (stereo unspecified) | 34%
COc1ccc(C2=NOC(CO)C2)cc1 (stereo unspecified) | 35.8%
Cc1ccc(CN2CCC(NC(=O)c3scnc3C)CC2)cc1 | 40.9%
O=C(NCc1cccnc1)NC1CCC2(CCC(=O)N2CC2CC2)CC1 (stereo unspecified) | 40.3%
O=C(c1ccc(Br)o1)N1CCCC(n2cncn2)C1 (stereo unspecified) | 11.8%
N#Cc1ccc(C(=O)N2CCn3c(Cn4cccn4)cnc3C2)cc1 | 7.11%
CN1CCNC(=O)C12CCN(C(=O)c1ccc3[nH]c(=O)[nH]c3c1)CC2 | 38.2%
Cn1ncc2c(=O)[nH]c(CN3CCCC3CC(C)(C)C)nc21 (stereo unspecified) | 19.6%
COCc1nc(C(=O)NS(=O)(=O)c2ccc(F)c(F)c2)cs1 | 21.1%
CC(C)(C)c1cnc(CN2CCC(NC(=O)NC3CCCCC3)CC2)o1 | 60.8%
O=C(Nc1ccc(F)cc1)N1CCC2(CCC(=O)N(C3CC3)C2)CC1 | 31.6%
O=C(NCCN1CCOCC1)N(CCCO)C1CCCc2ccccc21 (stereo unspecified) | 18.3%
CN(C(=O)c1ccn(C)n1)[C@@H]1CCC[C@@H](Oc2ccccc2)[C@@H]1O | 35.2%
Cc1nn(C)c(Cl)c1S(=O)(=O)N(C)c1ccc(Cl)cn1 | 14.4%
O=C1NCCCCC1NCc1csc(-c2ccccn2)n1 (stereo unspecified) | 8.07%
CC(C)N1C[C@@H]2CN(C(=O)NCc3ccccc3)CCC[C@]2(C(=O)O)C1 | 34.6%
Cc1nc(COC[C@H]2CCC[C@@]23CN(C(C)C)CCO3)cs1 | 12.4%
CC(C)COc1ccc(C2SCC(=O)Nc3c2c(=O)[nH]n3C(C)C)cc1 (stereo unspecified) | 52.4%
COCC(=O)NCCCn1ncc2c(C)cccc21 | 20.1%
Cc1ccccc1C(CC(=O)N1CCc2sccc2C1)NC(N)=O (stereo unspecified) | 3.3%
O=C(CCn1ccc2cc(Br)ccc21)NC[C@@H]1CCCN2CCCC[C@H]12 | 49%

SMILES | INHIBITION
Cc1nc(C2CCCN(C(=O)c3cc(C(C)(C)C)on3)C2)no1 (stereo unspecified) | -21.8%
CC(C)(O)CN1CCN(C(=O)c2ccc3c(c2)COC3)CC1 | -1.14%
CN1C[C@@H](COCC2CC2)[C@H]2CCN(Cc3ccco3)CC[C@H]2C1=O | 46.7%
CC(C)(C)c1ncc(C(=O)NCCNc2ncccn2)s1 | -39.3%
COCC(=O)NCc1cc(=O)n2c(n1)CN(C)CCC2 | 59.3%
CC(C)CNC(=O)CNC(=O)NC(C)COc1ccccc1F (stereo unspecified) | -24.5%
CN(CC(=O)N1CCCCC1c1nccs1)C1CC1 (stereo unspecified) | 13.6%
COc1cc(C(C)NCc2ncccc2C)ccc1SC(F)F (stereo unspecified) | 66.2%
Cc1ccccc1Cn1nnc2cc3c(cc2c1=O)OCCO3 | 37.5%
COc1ccc(CNC2CCC3(CCC(=O)N3)CC2)cc1 (stereo unspecified) | 19.8%
CC[C@H]1N(Cc2ccc(OC)cc2)CCC[C@]12CCC(=O)N2C | 6.27%
Cc1nnc(NCCc2nc3ccc(F)cc3n2C)c(C#N)c1C | 34.1%
NCC(=O)N1CCC(c2cccc(Oc3ccccc3)n2)CC1 | 75.9%
CCn1ccc(-c2cc(C(=O)O)n3nc(C(F)(F)F)c(Br)c3n2)n1 | 11.2%
CNC(C)Cc1ccccc1Sc1ccc(O)cc1 (stereo unspecified) | -2.39%
O=C(C1CCCO1)N1CCC(Cn2cc(C3CCCC3)nn2)CC1 (stereo unspecified) | 34.2%
Cc1cc(C)nc(NC2CC(=O)N(C(C)(C)C)C2)n1 (stereo unspecified) | 31.2%
O=C(c1ccco1)N1CC[C@@H]2O[C@H](COCCN3CCCC3)CC[C@@H]21 | 24.1%
O=C(CCc1cc2n(n1)CCN(Cc1ccncc1)C2)N1CCCC1 | 33.5%
CC(C1CCN(Cc2cnn(C)c2C2CC2)CC1)N1CCCC1 (stereo unspecified) | 40.9%
Cc1cc(C)c(CNC(=O)NCC(O)c2cccc(F)c2)c(=O)[nH]1 (stereo unspecified) | 27.9%
COc1ccc(C(=O)NCc2cc(N3CCOCC3)ncn2)o1 | 8.11%
CCC(=O)Nc1ccc2c(c1)C1(CCOCC1)CN2CCF | 10.4%

SMILES | INHIBITION
CN(CCSc1nncn1C(C)(C)C)c1ccccc1 | -9.8%
c1cncc(CN2CC[C@@H]3O[C@H](COCCN4CCCC4)CC[C@@H]32)c1 | -51%
Cc1nc[nH]c1-c1nc2cc(S(=O)(=O)N3CCCC3)ccc2n1C | 4.71%
COCCOCC(=O)N1CCCC(c2ncc[nH]2)C1 (stereo unspecified) | -45%
O=C(NC1CCN(c2nccs2)CC1)c1cccs1 | 22.2%
C[C@@H]1CN(Cc2cc(C3CCCCC3)no2)CC[C@]1(C)O | 61.1%
CN(Cc1cccc(-n2cccn2)c1)C(=O)c1cccc(N(C)C)c1 | 22.1%
O=C(c1cccn1Cc1cccs1)N1CCN2CCCCC2C1 (stereo unspecified) | 33.3%
Fc1ccc(CN2CCOC[C@H](Oc3cccnc3)C2)cc1 | 38.1%
Cc1cc(NC(=O)N2CCC[C@@H]2CO)nn1-c1ccccc1Cl | 30.8%
COc1ccc(C2CCCN2S(=O)(=O)c2cc(F)ccc2F)cc1 (stereo unspecified) | 62.6%
CCn1ncc2c1CCCC2NCc1cc(C)ccc1OC (stereo unspecified) | 9.14%
CN1CCC(Nc2cc(Cl)ccc2OCC(F)(F)F)C1=O (stereo unspecified) | 4.34%
Cn1cc(CN2CCCC(c3nccnc3-c3cccc(F)c3)C2)cn1 (stereo unspecified) | 9.05%
O=S(=O)(c1ccccc1)N1C[C@@H]2COC[C@]2(COCC2CC2)C1 | 44.2%
c1cnc(-c2nn3c(CN4CCOCC4)nnc3s2)cn1 | 4.35%
Cc1nc(CN(C)C2CCN(Cc3cnc(C)s3)C2)no1 (stereo unspecified) | -29.8%
O=C(NCc1cccs1)C1CNCC12CCOCC2 (stereo unspecified) | -30.1%
Cc1cc(C[C@@H]2COC[C@H]2NCc2ccc(C(C)C)cc2)on1 | 28%
